Screen size: about 1,900 compounds; about 250 (13%) were called active. Another 4% or so got no clear call; they are omitted.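 How the source made its calls: active means fitted curve reaches 40% rescue activity at or below the top valid dose, in every test run; inconclusive means test runs disagree, some active and some inactive; inactive means every run misses the threshold or moves the wrong way.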 A selection follows. Potency and affinity values are given separately.

This assay is described as follows: suppressors of statin myotoxicity in myotubes, dose response, cell-based, C2C12 myotubes, ATP luminescence, cherry pick (AID 624405).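 Further: myotubes are challenged with simvastatin at 10 µM to lower ATP.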 The settings on record: C2C12 myotubes + simvastatin, 48 h, scaled: DMSO wells 0, geranylgeraniol wells 100; series mostly up to 19.5 µM; rescue activity (ATP increase): at the top concentration.
Consider `C[C@@H]1CN([C@H](C)CO)C(=O)Cc2cc(NC(=O)Nc3cccc4ccccc34)ccc2O[C@H]1CN(C)Cc1ccc(Cl)c(Cl)c1`, for which the “rescue activity (ATP increase)” value was 26.4% [at 21 µM] (inactive). On to `O=C(C[C@H]1CC[C@@H](NC(=O)c2ccc3c(c2)OCO3)[C@H](CO)O1)NCc1ccc(Oc2ccccc2)cc1`, for which the “rescue activity (ATP increase)” value was -3.13% (inactive).

For the compound `C[C@@H]1CN([C@@H](C)CO)C(=O)Cc2cc(NC(=O)Nc3cccc4ccccc34)ccc2O[C@H]1CN(C)Cc1ccc2c(c1)OCO2`, the “rescue activity (ATP increase)” value was 8.72% [at 21 µM] (inactive).

For the compound `COC(=O)c1c(C(=O)OC)c2cc(C)ccn2c1Cl`, the “rescue activity (ATP increase)” value is -25% (inactive). The value for `C[C@@H]1CN([C@@H](C)CO)C(=O)Cc2cc(NS(=O)(=O)c3ccc(F)cc3)ccc2O[C@H]1CN(C)Cc1ccc(Oc2ccccc2)cc1` was 29% (inactive). Consider `C[C@@H]1CN([C@@H](C)CO)C(=O)c2cccc(NS(=O)(=O)c3cccs3)c2O[C@@H]1CN(C)S(=O)(=O)c1ccc(Cl)cc1`, for which the “rescue activity (ATP increase)” value was -8.95% (inactive). Take `COc1cccc(-c2cnc3c(c2)C(=O)N([C@H](C)CO)C[C@H](C)[C@H](CN(C)S(=O)(=O)c2cccs2)O3)c1`: the “rescue activity (ATP increase)” value was -17.5% (inactive).

For the compound `COc1ccc(C2CC(=O)c3cnc(N)nc3C2)c(OC)c1` (stereo unspecified), the “rescue activity (ATP increase)” value is -0.556% (inactive). On to `COc1ccc2c(c1OC)C(=O)N(c1ccccn1)C2`, for which the “rescue activity (ATP increase)” value was 17.7% (inactive). Regarding `CCOc1ccc(OCCOCCOc2c(Cl)cccc2Cl)cc1`, the “rescue activity (ATP increase)” value was 12.4% (inactive). Turning to `COC(=O)c1cn(CC(=O)N2C(C)CCCC2C)c2ccccc12` (stereo unspecified), the “rescue activity (ATP increase)” value was 6.27% (inactive).

`COc1ccc(S(=O)(=O)Nc2ccc3c(c2)C(=O)N([C@@H](C)CO)C[C@@H](C)[C@H](CN(C)S(=O)(=O)c2ccc(F)cc2)OCCCC[C@H](C)O3)cc1`: the “rescue activity (ATP increase)” value was -11.1% (inactive).

Take `O=C(Nc1cccc(Cl)c1)C1CCCN(S(=O)(=O)c2ccc(F)cc2)C1` (stereo unspecified): the “rescue activity (ATP increase)” value is 13.5% (inactive).

Take `CCS(=O)(=O)N1CCCC(C(=O)NCCc2ccc(OC)c(OC)c2)C1` (stereo unspecified): the “rescue activity (ATP increase)” value was -21.5% (inactive). For `Cc1ccc(S(=O)(=O)Nc2ccc3c(c2)C(=O)N([C@@H](C)CO)C[C@@H](C)[C@H](CN(C)S(=O)(=O)c2cccs2)O3)cc1`, the “rescue activity (ATP increase)” value is -0.835% (inactive). As to `CCOc1ccc(CNn2nnnc2N)cc1`, the “rescue activity (ATP increase)” value was 16.8% (inactive). The value for `C=CCN(c1ccccc1OC)S(=O)(=O)c1cccc(C(=O)OC2CCOC2=O)c1` (stereo unspecified) was -36.4% (inactive). As to `CCCNC(=O)N(C)C[C@@H]1Oc2cc(C3=CCCCC3)ccc2S(=O)(=O)N([C@H](C)CO)C[C@@H]1C`, the “rescue activity (ATP increase)” value was 14% (inactive). As for `Cc1ccc(NC(=O)c2ccccc2N(C)S(C)(=O)=O)cc1C`, the “rescue activity (ATP increase)” value is 3.5% (inactive).

Take `CSc1ccccc1NC(=O)c1ccccc1N(Cc1ccccc1)S(C)(=O)=O`: the “rescue activity (ATP increase)” value was 33.3% (inactive). On to `C[C@@H]1CCCCO[C@@H](CN(C)C(=O)c2ccccc2)[C@H](C)CN([C@@H](C)CO)C(=O)c2cc(NS(=O)(=O)c3cccs3)ccc2O1`, for which the “rescue activity (ATP increase)” value is 19.3% (inactive). On to `CCOC(=O)c1sc(NC(=O)c2c(C)nn(Cc3ccccc3)c2C)cc1C`, for which the “rescue activity (ATP increase)” value was -7.04% (inactive).

Regarding `COc1ccc(CN2[C@H](CO)[C@@H]3c4ccccc4NC[C@@H]32)cc1`, the “rescue activity (ATP increase)” value was -13.1% (inactive). Next, `COc1ccc(CN2[C@@H](CO)[C@@H]3c4ccccc4NC[C@@H]32)cc1`: -4.08% [at 21 µM] (inactive). The value for `O=C(Nc1ccccc1Cl)N1C[C@@H]2[C@H](c3ccccc31)[C@@H](CO)N2Cc1ccccc1` was -13% (inactive); that for `Cc1ccc(S(=O)(=O)Nc2ccc3c(c2)CC(=O)N([C@H](C)CO)C[C@H](C)[C@@H](CN(C)Cc2ccc(C(F)(F)F)cc2)O3)cc1` was 38.9% (inactive); that for `O=C(NCc1ccco1)c1ccccc1NS(=O)(=O)c1ccc2c(c1)OCCO2` was 26% (inactive). Next, `FC(F)(F)c1nc2nncn2c2c1CCCCC2`: 23.5% (inactive); `Cc1ccc(N(CN2CCCC2=O)C(=O)c2ccc(C)c(C)c2)cc1`: 29.9% (inactive); `CCc1ccc(N2CC(C(=O)NC3=NCCS3)CC2=O)cc1` (stereo unspecified): -11.8% (inactive). With `CC(C)N1C(=O)CCC1C(=O)N1CCC(Cc2ccccc2)CC1` (stereo unspecified), the “rescue activity (ATP increase)” value is 19.4% (inactive). For `CC(C)CC(NC(=O)C1CCC(C)CC1)C(=O)Nc1cccnc1` (stereo unspecified), the “rescue activity (ATP increase)” value was -6.5% (inactive). Take `COc1ccc(S(=O)(=O)Nc2ccc3c(c2)CC(=O)N([C@H](C)CO)C[C@@H](C)[C@@H](CN(C)Cc2ccc(Cl)c(Cl)c2)O3)cc1`: the “rescue activity (ATP increase)” value is 36.8% (inactive). On to `CC(C)NC(=O)Nc1ccc2c(c1)C(=O)N([C@H](C)CO)C[C@@H](C)[C@H](CN(C)C(=O)C1CCCCC1)OCCCC[C@@H](C)O2`, for which the “rescue activity (ATP increase)” value is 2.97% (inactive).

For the compound `C[C@@H]1CN([C@@H](C)CO)C(=O)Cc2cc(NS(=O)(=O)c3cn(C)cn3)ccc2O[C@H]1CN(C)Cc1ccc(Cl)c(Cl)c1`, the “rescue activity (ATP increase)” value is 4.02% (inactive). With `C[C@H]1CN([C@@H](C)CO)C(=O)Cc2cc(NS(=O)(=O)c3cn(C)cn3)ccc2O[C@@H]1CN(C)Cc1ccc(Cl)c(Cl)c1`, the “rescue activity (ATP increase)” value is 12.7% (inactive).

On to `C[C@@H]1CN([C@@H](C)CO)C(=O)Cc2cc(NS(=O)(=O)c3cn(C)cn3)ccc2O[C@@H]1CN(C)Cc1ccc(Cl)c(Cl)c1`, for which the “rescue activity (ATP increase)” value was 18.7% [at 21 µM] (inactive). As to `C[C@@H]1CN([C@H](C)CO)C(=O)Cc2cc(NS(=O)(=O)c3cn(C)cn3)ccc2O[C@H]1CN(C)Cc1ccc(Cl)c(Cl)c1`, the “rescue activity (ATP increase)” value was 12.2% [at 21 µM] (inactive). Next, `COc1ccc(CCNC2CCN(C)CC2)cc1OC`: 0.107% (inactive); `Cc1[nH]c2ccccc2c(=O)c1SC(F)(F)C(F)C(F)(F)F` (stereo unspecified): -8.66% (inactive); `Cc1ccc(CC2CC(=O)N(CCc3ccc4c(c3)OCO4)C2=O)cc1` (stereo unspecified): 15.4% (inactive). Consider `COc1ccc(NC(=O)N(C)C[C@H]2Oc3ccc(NC(=O)Cn4cnnn4)cc3C(=O)N([C@H](C)CO)C[C@H]2C)cc1`, for which the “rescue activity (ATP increase)” value is 2.03% (inactive). The value for `C[C@@H]1CN([C@H](C)CO)C(=O)Cc2cc(NC(=O)Cc3cn(C)c4ccccc34)ccc2O[C@H]1CN(C)Cc1ccc(C(F)(F)F)cc1` was -17.1% (inactive); that for `COc1cc2c3c(c1)C1(C(=O)N3C(C)(C)C=C2C)C(C#N)=C(N)Oc2cc(C)oc(=O)c21` (stereo unspecified) was 16% (inactive).

For the compound `COc1ccc(CCN2C(=O)C3C(C2=O)C2C=CC3C23CC3)cc1OC` (stereo unspecified), the “rescue activity (ATP increase)” value is -29.4% (inactive).

As to `C[C@@H]1CCCCO[C@@H](CN(C)Cc2ccc(Cl)c(Cl)c2)[C@@H](C)CN([C@H](C)CO)C(=O)c2cc(NC(=O)Cc3ccccc3)ccc2O1`, the “rescue activity (ATP increase)” value was 18% [at 21 µM] (inactive). Next, `Cc1ccc(CSCC(=O)Nc2ccc3c(c2)OCO3)cc1`: -21.8% (inactive); `COc1ccc(-n2c(SCC(=O)Nc3ccc4c(c3)OCO4)nc3ccccc3c2=O)cc1`: 45.4% (inactive). `C[C@@H]1CN([C@H](C)CO)C(=O)c2cccc(NC(=O)Nc3ccc(F)cc3)c2O[C@H]1CN(C)Cc1ccccc1`: the “rescue activity (ATP increase)” value is 1.81% (inactive). `Cc1ccc(C(C(=O)NC2CCCC2)N(Cc2cccs2)C(=O)CNC(=O)c2cccs2)o1` (stereo unspecified): the “rescue activity (ATP increase)” value is 3.04% (inactive). For `O=C(NC1CCCC1)C(c1ccsc1)N(Cc1ccco1)C(=O)Cc1cccs1` (stereo unspecified), the “rescue activity (ATP increase)” value is 7.96% (inactive).

These data come from PubChem BioAssay AID624405 (Broad Institute, 2012).
